Assay outcomes from PubChem.
Hits are enriched below; roughly 4.6% of the tested compounds scored in any of these assays.
VACV Venus inh – qHTS for Stage-Specific Inhibitors of Vaccinia Orthopoxvirus: Venus Reporter Primary qHTS. Vaccinia virus Venus reporter expression, fluorescence. hit rate 0.46% among 330,000. Potency, µM (highest dose often 36.5 µM), for the others: at the top dose activity change, negative = inhibition, hits mostly inhibitors; calls by dose curve; tested in A549 cells; note: nearly all actives have a fitted effect of over 30% in size
Lassa entry inh – qHTS for Inhibitors of binding or entry into cells for Lassa Virus. Potency, µM (highest dose often 37.9 µM), without a hit: at the highest dose activity change, negative = inhibition, actives largely listed as inhibitors. Lassa virus pseudotype entry inhibition, cell reporter. hit rate 1.2% among 300,000; calls by dose curve; tested in HEK293 cells; note: nearly all actives have a fitted effect of over 50% in size
HCV inh – qHTS Assay for Inhibitors of Hepatitis C Virus (HCV). hit rate 3.4% among 340,000. Huh7.5.1 HCVcc-Cre infection, luciferase reporter, 44 h. Potency, µM (series often up to 41.8 µM), without a hit: top-dose activity change, negative = inhibition, actives largely listed as inhibitors; active = well fitted inhibition curve with a large enough effect; inconclusive = small, poorly fitted or top-dose-only effect, or another doubt; inactive = no such curve, though single readings can be large or run the other way
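1,000 cells/well; 4 h culture; + compound; + HCVcc-Cre (~0.5 moi); 44 h; luciferase substrate, RT 15 min; read 15 sec.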
Marburg entry inh – qHTS for inhibitors of binding or entry into cells for Marburg Virus. hit rate 1.8% among 300,000. AID 540276, 2011. Potency, µM (top dose mostly 37.8 µM), inactives show top-dose activity change, negative = inhibition, hits mostly inhibitors. Marburg virus pseudotyped entry inhibition, cell reporter; calls by dose curve; tested in HEK293 cells
VACV mCherry inh – qHTS for Stage-Specific Inhibitors of Vaccinia Orthopoxvirus: mCherry Reporter Primary qHTS. Potency, µM (top dose mostly 36.5 µM), inactives show at the top dose activity change, negative = inhibition, actives largely listed as inhibitors. Vaccinia virus mCherry reporter infection, fluorescence. hit rate 0.63% among 310,000; calls by dose curve; tested in A549 cells; note: nearly all actives have a fitted effect of over 35% in size
Active calls of the source: *; i = inactive; ? = inconclusive; · = no result shown; [ ] = another dose, or the depositor's remark. % is set by controls: 0 for no effect and ±100 for the full control effect; potency is the fitted concentration of half-maximal effect.

SMILES	VACV Venus inh	Lassa entry inh	HCV inh	Marburg entry inh	VACV mCherry inh
CN(/N=C/c1ccc(O)cc1O)c1nc(-c2ccccc2)cc(-c2ccccc2)n1	20µM*	3%	?	?	?
CCOc1ccc(NC(=O)Cn2nc3c(cc2=O)CC(C)CC3)cc1 (stereo not drawn)	-13%	0%[46.1 µM]	·	·	-15%
CCCC(=O)NC(c1ccc(Cl)cc1Cl)c1ccc2cccnc2c1O (stereo not drawn)	?	?	?	2.2µM*	?
CSc1nc(NCCOC(C)=O)c(C#N)c(-c2ccc(C(C)(C)C)cc2)n1	-14%	4%[46.1 µM]	·	?	-19%
COc1ccc(N2CCN(C(CNS(=O)(=O)c3c(C)cc(C)cc3C)c3ccco3)CC2)cc1 (stereo not drawn)	-18%	-18%[46.1 µM]	·	·	-21%
Cc1cnc(-n2ncc(C(=O)NCCCc3ccncc3)c2C)nc1-c1ccc(F)cc1	?	·	·	·	-42%
Cn1c(CN2CCCCC2)nc2cc(NC(=O)c3ccc(F)cc3)ccc21	·	?	10µM*	?	·
CCc1nnc(N/N=C/c2ccc(N3CCC(C)CC3)c([N+](=O)[O-])c2)n1N	?	?	?	?	10µM*
NC(=O)c1ccc(N2CCN(S(=O)(=O)c3cccs3)CC2)c([N+](=O)[O-])c1	·	·	2.2µM*	·	·
O=C(/C=C/Nc1ccccc1)c1ccccc1	-7%	?	4%	?	·
O=C(O)CCc1c2ccc(=O)c(O)c-2oc2c(O)c(O)ccc12	-20%	·	·	·	-2%
COC(=O)C1=C(C(=O)OC)[C@@H]2N(Cc3ccccc3)c3ccccc3[C@@]23C[C@@H](C(=O)OC)N(C(=O)Nc2ccccc2F)C3=N1	·	·	·	-13%[14.2 µM]	·
Cc1ccc(CNC(=O)CC2(CC3=NS(=O)(=O)c4ccccc4N3)CCCC2)cc1	-15%	·	11µM*	·	i
CC(=O)C1=C(C)N(Cc2ccccc2)C(=O)N[C@H]1CCc1ccccc1	-20%	12µM*	?	?	-30%
CC1(C)CC(NC(=O)COc2ccccc2Cl)CC(C)(C)N1	·	·	26%	·	·
COc1ccc(CNC(=O)c2cccc(-n3cnc4cccnc43)c2C)cc1	-5%	14%[46.1 µM]	·	·	-11%
Cc1cc(Sc2ncnc(N)c2[N+](=O)[O-])ncn1	-11%	11µM*	?	?	i
Cc1ccc(S(=O)(=O)N2CCN(C(=O)C3CCN(c4ncnc5sc(C)c(C)c45)CC3)CC2)c(C)c1	·	·	4.5µM*	·	·
Nc1nc(Nc2ccccc2F)nc(N2CCCC2)c1[N+](=O)[O-]	?	0%[46.1 µM]	8.9µM*	?	-19%
Cc1cc(N2C(=O)C(=O)/C(=C(\O)c3ccc(F)cc3)[C@@H]2c2ccc(F)cc2)no1	·	·	·	2%	·
Cc1ccccc1-c1cccc(CN2CCc3nnc(C(C)NC(=O)c4cccnc4)n3CC2)c1 (stereo not drawn)	-11%	·	·	·	-19%
COc1ccccc1N1CCN(C2=Nc3cccc4cccc2c34)CC1	-7%	?	13µM*	6.3µM*	-9%
CCN1CCN(C(=O)c2ccc(CNS(=O)(=O)c3cccc(OC)c3)cc2)CC1	-8%	0%	17%	-1%	-18%
COCc1ccc(CN2CCOc3c(O)cc(-c4cc(C)c5ccc(F)cc5n4)cc3C2)o1	-15%	·	·	·	-18%
Cc1ccc(CCNC(=O)C2CCN(S(=O)(=O)c3ccc4c(c3)NC(=O)C(C)S4)CC2)cc1 (stereo not drawn)	-27%	?	6.3µM*	?	i
SMILES	VACV Venus inh	Lassa entry inh	HCV inh	Marburg entry inh	VACV mCherry inh
Cc1ccc(N=Nc2ccc(O)c3ncccc23)cc1	?	?	?	?	13µM*
C[C@H]1CN=C(N(C)C)N1CC1CCCC1	-9%	·	?	·	i
Cc1ccc2nc(/C=C/c3ccc(N(C)C)cc3)ccc2c1	11%	·	·	·	-1%
Cc1ccc(NC(=O)N2CCc3c([nH]c4ccccc34)C2c2ccccc2F)c(Cl)c1 (stereo not drawn)	-9%	7.9µM*	·	·	-12%
CC(C)(C)NC(=O)CON=C1c2ccccc2-c2ccccc21	-11%	-24%	?	?	-4%
CCOc1ccc(CCN2C(=O)C(=O)N([C@@H](CC(C)C)CN3CCC[C@@H]3CN3C(=O)C(=O)NC[C@@H]3Cc3ccccc3)C[C@@H]2CC(C)C)cc1	13µM*	·	-27%	·	-1%
COc1ccc2ccccc2c1CN1CCc2nnc(CNC(=O)c3cccc(F)c3)n2CC1	0%	·	·	·	i
COc1cc(OC)c(/C=C/c2ccncn2)c(OC)c1	-8%	·	·	·	-4%
O=C1Cc2cc(NS(=O)(=O)c3ccc([N+](=O)[O-])cc3)cc3c2N1CCC3	?	6%	0%[8.37 µM]	1%	10µM*
CN(C)c1cc(NC(=O)CNC(C)(C)CC(C)(C)C)c2ccccc2n1	-8%	?	?	?	-12%
O=c1c2c(nc3c(-c4ccc(Cl)cc4)c[nH]n13)CCCC2	4.5µM*	10µM*	?	?	?
CCOc1ccc(C(=O)Nc2ccc(-c3nc4cc(CC)ccc4o3)cc2)cc1	-27%	-3%[46.1 µM]	·	·	?
Cn1c2c(c(=O)n(C)c1=O)C(C(F)(F)F)(C(F)(F)F)N=C(CCC1CCCCC1)N2	?	2.6µM*	?	11µM*	?
CNc1nc(Cl)c(SC)c(N2CCOCC2)n1	-18%	3%[46.1 µM]	0.89µM*	8%[46.1 µM]	-3%
O=C(N/N=C/c1c(-c2ccccc2)[nH]c2ccccc12)c1cccnc1	·	·	10µM*	·	·
Cc1cc(C)cc(Nc2sc(C(=O)c3ccccc3)c(N)c2S(=O)(=O)c2ccccc2)c1	-6%	?	·	·	-24%
CCc1nc2ccccc2c(C(=O)OCC(=O)Nc2cccc(S(=O)(=O)NC3=NCCCCC3)c2)c1C	?	22µM*	8.9µM*	?	?
CC(C)(C)c1ccc(OCCN2CCCC2)cc1	-12%	?	0%	?	-12%
CCn1cc(CN2CCCC(C(=O)Nc3cccc(-c4cc5ccccc5[nH]4)c3)C2)c(C)n1 (stereo not drawn)	-28%	?	?	?	-27%
Cc1ccc(C(C#N)c2ccc(C(=O)c3ccc(F)cc3)cc2)cc1 (stereo not drawn)	?	10µM*	?	?	-15%[1.46 µM]
COC(=O)[C@](NC(C)=O)(Nc1nc2ccc(S(C)(=O)=O)cc2s1)C(F)(F)F	·	·	·	0%	·
O=C1CCCC2=C1[C@H]1O[C@](c3ccsc3)(Cc3c1ccc1ccccc31)O2	·	·	·	-14%[14.2 µM]	·
O=C(NCC1CCCO1)C1CCN(C2CCN(CCCC3CCCC3)CC2)CC1 (stereo not drawn)	·	·	10µM*	·	·
